In this assay the test system is Potassium Channel KATP. Put plainly: CYP450 and receptor off-target profile – biochemical, Ricerca HitProfilingScreen, selectivity assay for GPR7 antagonist project, late-stage follow-up (AID 504401). The note with it: Ricerca radioligand binding and CYP450 panel, at 10 µM, stronger effect = higher value.

A number with no mark means an inactive call. The rule behind the calls is not given here.

For the molecule `COc1ccc(Oc2c(Cl)cnn(-c3cc(C)cc(C)c3)c2=O)cc1`, the inhibition was 11%.

The values are drawn from PubChem BioAssay AID504401 (The Scripps Research Institute Molecular Screening Center, 2011).
